From PubChem
Beta apoptosis: inhibitors of cytokine-induced beta cell apoptosis, primary screen, luminescence | protection from apoptosis, % (test concentration not listed) | INS-1E cytokine-induced death, ATP luminescence, 48 h; percent of positive-control rescue, neutral wells zero | 300,000 compounds, 0.8% hits;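 active = Every replicate reaches about 75%, or at least half do and their mean reaches it too, limit read from the data; inconclusive = At least half of replicates reach the limit but their mean does not; inactive = Under half of replicates reach the limit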;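 note: 0% = cytokine-treated negative control wells and 100% = positive control rescue; higher means more ATP so stronger rescue from cytokine killing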
CSC inhib: cancer stem cell viability inhibitors, primary screen, luminescence; 300,000 compounds, 1.1% hits; inhibition, % at 7.5 µM; AID 2717, 2010; cancer stem cell-like cells viability; in the data active = inhibition above about 75%; inconclusive = no clear call, values can overlap the other calls; tested in HMLE shEcad cells
Mdm2-MdmX inh: inhibitors of human Mdm2-MdmX association, primary screen, cell-based, luminescence, split luciferase, SaOS-2, uHTS. SaOS-2 split-luciferase Mdm2/MdmX complementation. inhibition, % at 8 µM. 330,000 compounds, 3% hits. AID 485346, 2010;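 active = inhibition of at least 50% at 8 µM in the primary screen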
Target sequence (O15151 whole entry, looked up): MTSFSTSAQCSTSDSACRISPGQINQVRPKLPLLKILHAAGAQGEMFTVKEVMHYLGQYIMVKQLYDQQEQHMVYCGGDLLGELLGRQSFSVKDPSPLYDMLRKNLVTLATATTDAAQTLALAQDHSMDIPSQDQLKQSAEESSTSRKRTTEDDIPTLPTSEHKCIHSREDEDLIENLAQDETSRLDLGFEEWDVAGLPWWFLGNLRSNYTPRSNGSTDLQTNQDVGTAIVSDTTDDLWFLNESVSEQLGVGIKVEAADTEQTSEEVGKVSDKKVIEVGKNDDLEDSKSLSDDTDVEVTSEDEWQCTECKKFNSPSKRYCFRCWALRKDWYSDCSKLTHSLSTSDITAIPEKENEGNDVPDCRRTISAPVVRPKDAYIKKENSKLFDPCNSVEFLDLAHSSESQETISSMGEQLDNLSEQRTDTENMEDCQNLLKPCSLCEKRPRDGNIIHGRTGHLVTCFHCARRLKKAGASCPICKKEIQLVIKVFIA
Target sequence (Q00987 whole entry, looked up): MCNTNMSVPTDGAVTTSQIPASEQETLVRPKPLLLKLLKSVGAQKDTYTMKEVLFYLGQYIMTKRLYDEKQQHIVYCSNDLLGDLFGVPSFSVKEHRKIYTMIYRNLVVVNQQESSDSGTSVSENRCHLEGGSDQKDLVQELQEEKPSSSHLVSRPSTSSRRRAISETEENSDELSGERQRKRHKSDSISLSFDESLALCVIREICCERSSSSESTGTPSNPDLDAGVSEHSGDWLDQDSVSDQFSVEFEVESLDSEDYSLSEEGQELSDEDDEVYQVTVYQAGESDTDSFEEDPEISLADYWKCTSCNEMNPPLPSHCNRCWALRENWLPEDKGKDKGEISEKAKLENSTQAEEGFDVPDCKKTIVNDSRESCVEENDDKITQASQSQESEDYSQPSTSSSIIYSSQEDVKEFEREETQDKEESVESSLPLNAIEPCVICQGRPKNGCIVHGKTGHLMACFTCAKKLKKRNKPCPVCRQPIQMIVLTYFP
PP1 counter: PP1-alpha phosphatase inhibitors, primary screen, counter-screen for PP5 inhibitor project, biochemical, fluorescence, OMFP substrate, single point; purified PP1alpha; inhibition, % at 6.7 µM; 320,000 compounds, 0.9% hits; AID 2235, 2010;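 active = inhibition above the mean inhibition of all tested compounds plus 3 SD, computed separately for each screening campaign, cut at about 15% in these data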
Calb FLC: C. albicans growth inhibition with fluconazole, primary screen, CaCi-2 strain, Alamar Blue fluorescence; C. albicans CaCi-2 (fluconazole-resistant clinical isolate) + fluconazole, 48 h; AID 1979, 2009; 300,000 compounds, 0.57% hits; growth inhibition, % (no concentration beside the values);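 active = growth inhibition above about 58% in most replicates, limit read from the data, passing the limit was not always enough; inconclusive = exactly half the replicates above a set limit; inactive = most replicates below a set limit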;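 note: all wells also contain fluconazole at 8 µg/ml as a sub-toxic cotreatment; 0% = median of DMSO wells and 100% = median of geldanamycin control wells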
PP5 inh: PP5 phosphatase inhibitors, primary screen, biochemical, fluorescence; purified PP5c, OMFP substrate fluorescence; inhibition, % at 6.7 µM; 320,000 compounds, 0.18% hits; AID 1987, 2009;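 active = inhibition above the campaign's mean inhibition across all tested compounds plus 3 SD, cut at about 9.5% in these data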;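 note: 0% = DMSO only and 100% = 100 µM cantharidin control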
Mdm2 MdmX conf: Mdm2-MdmX complex disruptors, retested hits, confirmation, luminescence, single concentration | shares compounds with Mdm2-MdmX inh | Mdm2-MdmX binding, luminescent assay | inhibition, % at 8 µM | 10,000 compounds, 55% hits; in the data active = inhibition above about 40%
FLuc counter: full-length luciferase signal inhibition, confirmation, counter-screen for Mdm2/MdmX interaction inhibitor project, cell-based, single concentration, SaOS-2; 6,200 compounds, 77% hits; SaOS-2 full-length luciferase counterscreen, luminescence; inhibition, % at 8 µM; shares compounds with Mdm2-MdmX inh;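 active = mean inhibition at 8 µM reaching about 37%, which flags the compound as non-specific, limit read from the data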;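 note: p53-null SaOS-2 cells with luciferase driven by a doxycycline-inducible promoter; compound on cells about two nights before reading with doxycycline added after day one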
An asterisk follows results filed as active. Shown are actives, neighbours in structure and some others; about 4.9% of the full set was active somewhere.

CCSc1nc(-c2cccnc2)ccc1C#N was read as Beta apoptosis 0.1, CSC inhib -15.3, Mdm2-MdmX inh 24.8, PP1 counter 0.0, Calb FLC -27.2 and PP5 inh -0.5.
CN(CC(=O)Nc1ccccc1Cl)C(=O)CSc1nnc(-c2ccco2)n1C was read as Beta apoptosis -5.3, CSC inhib -4.3, Mdm2-MdmX inh 1.4, PP1 counter -0.9 and PP5 inh -0.9.
CCn1c(SCC(=O)Nc2ccc(C(C)=O)cc2)nc2c([nH]c3ccccc32)c1=O was read as Beta apoptosis 26.2, CSC inhib 12.2, Mdm2-MdmX inh 62.2*, PP1 counter 5.9, PP5 inh 1.1 and Mdm2 MdmX conf 35.7.
`COc1cc2ncc(S(=O)(=O)c3ccccc3)c(N3CCCC(C)C3)c2cc1OC` (stereo not drawn) gave Beta apoptosis 11.2, CSC inhib 8.7, Mdm2-MdmX inh 50.9*, PP1 counter 3.0, Calb FLC -4.0, PP5 inh 6.5 and Mdm2 MdmX conf 17.9.
`O=C(NNC(=O)c1cc(-c2ccncc2)nc2ccccc12)c1cccc(Cl)c1` gave CSC inhib -5.6, Mdm2-MdmX inh 11.2, PP1 counter -0.6, Calb FLC -2.4 and PP5 inh 1.2.
`CCN(CC)C(=O)CSc1nnc(COc2ccccc2)n1N` gave Beta apoptosis -5.4, CSC inhib -3.5, Mdm2-MdmX inh -11.8, PP1 counter -4.6, Calb FLC inconclusive and PP5 inh -3.6.
O=C(CN(c1ccccc1)S(=O)(=O)c1ccccc1[N+](=O)[O-])Nc1ccccc1C(=O)N1CCOCC1 was read as CSC inhib 3.0, Mdm2-MdmX inh -5.6, PP1 counter -7.1, Calb FLC 7.1 and PP5 inh 0.3.
Screening N#Cc1cc(Oc2cccc3cccnc23)c(-n2nnc3ccccc32)cc1C#N returned Beta apoptosis 9.7, CSC inhib 5.3, Mdm2-MdmX inh 61.8*, PP1 counter 15.8*, Calb FLC 0.5, PP5 inh 6.2 and Mdm2 MdmX conf 18.3.
For OC(CN1CCOCC1)CN1CCOCC1 the results were Beta apoptosis 3.0, CSC inhib -11.9, Mdm2-MdmX inh -15.5, PP1 counter -3.1, Calb FLC -0.8 and PP5 inh 0.4.
N#Cc1cc(-c2ccccc2)oc1/N=C/c1ccccc1O was read as Beta apoptosis 0.1, Mdm2-MdmX inh 52.9*, PP1 counter -4.5, Calb FLC 4.5, PP5 inh 3.6, Mdm2 MdmX conf 57.2* and FLuc counter 105.4*.
Screening CCC(=O)N/C(N)=N/c1nc(C)c2cc(OC)ccc2n1 returned Beta apoptosis -4.8, CSC inhib 14.6, Mdm2-MdmX inh 62.3*, PP1 counter 6.2, Calb FLC inconclusive, PP5 inh 6.5, Mdm2 MdmX conf 41.0* and FLuc counter 60.6*.
COc1ccccc1N(C)S(=O)(=O)c1ccc(C(=O)NNC(=O)c2ccccc2O)cc1 was read as Mdm2-MdmX inh 61.9*, Mdm2 MdmX conf 59.9* and FLuc counter 48.2*.
For CCc1ccc(N2C(=O)C(Cl)=C(Nc3ccc(C(=O)N4CCCC4)cc3)C2=O)cc1 the results were Beta apoptosis -14.1, Mdm2-MdmX inh 95.4*, PP1 counter 2.7, PP5 inh 0.5, Mdm2 MdmX conf 95.1* and FLuc counter 38.8*.
Screening O=C(N/N=C/c1ccc([N+](=O)[O-])o1)c1cn2ccc3ccccc3c2n1 returned Beta apoptosis -2.9, CSC inhib 1.0, Mdm2-MdmX inh 82.0*, PP1 counter 3.5, Calb FLC 3.0, PP5 inh 1.0 and Mdm2 MdmX conf 9.2.
For O=C(/C=C/c1ccc(N2CCCCC2)c([N+](=O)[O-])c1)c1ccc(S(=O)(=O)N2CCCC2)cc1 the results were Beta apoptosis 3.2, CSC inhib 28.6, PP1 counter -3.2, Calb FLC -8.2 and PP5 inh 3.3.
`COC(=O)c1ccccc1NC1=C/C(=N\S(=O)(=O)c2cccs2)c2ccccc2C1=O` gave Beta apoptosis 96.1*, CSC inhib 102.2*, Mdm2-MdmX inh 100.2*, PP1 counter 0.6, Calb FLC 37.8, PP5 inh 7.0, Mdm2 MdmX conf 79.2* and FLuc counter 58.1*.
C/C(=N\Nc1cc(N2CCOCC2)ncn1)c1cccc([N+](=O)[O-])c1 was read as Beta apoptosis -23.8, Mdm2-MdmX inh 60.4*, PP1 counter 1.7, Calb FLC -36.8, PP5 inh 1.5 and Mdm2 MdmX conf 21.1.
For O=C(Nc1ccc(Cl)c(Cl)c1)Nc1ccc(Br)cc1F the results were CSC inhib 92.4*, Mdm2-MdmX inh 95.0*, PP1 counter 6.5, Calb FLC -3.4, PP5 inh 4.7, Mdm2 MdmX conf 92.8* and FLuc counter 35.2.
Screening CCOc1cc(CNCCO)cc(Br)c1OCc1ccc(Cl)cc1Cl returned Beta apoptosis 30.8, CSC inhib 148.2*, Mdm2-MdmX inh 99.8*, PP1 counter 7.3, Calb FLC -3.2, PP5 inh 2.8, Mdm2 MdmX conf 50.3* and FLuc counter 25.5.
For O=[N+]([O-])c1ccc(/C=N/Nc2cc(Cl)nc(-c3ccccc3)n2)cc1 the results were Beta apoptosis 10.7, CSC inhib -4.8, Mdm2-MdmX inh 31.3, PP1 counter 0.2, Calb FLC -6.3 and PP5 inh 0.9.
CC1=NNC(=O)C1CC(=O)N/N=C(\C)c1ccco1 (stereo not drawn) was read as Beta apoptosis -2.1, CSC inhib -14.6, Mdm2-MdmX inh -16.2, PP1 counter -2.0, Calb FLC -5.2 and PP5 inh 0.9.
`CCCCn1c(N)c(N(CCOC)C(=O)c2ccco2)c(=O)[nH]c1=O` gave Beta apoptosis 0.3, CSC inhib -6.9, Mdm2-MdmX inh -2.4, PP1 counter -3.7, Calb FLC 1.8 and PP5 inh 0.4.
For COc1ccc(N2CCN(C(=O)Cc3ccc(OC)c(OC)c3)CC2)cc1 the results were Beta apoptosis -1.0, CSC inhib -21.9, Mdm2-MdmX inh -29.6, PP1 counter 2.9, Calb FLC -3.1 and PP5 inh 1.7.
For COc1ccc(NC(=O)c2ccco2)cc1NC(=O)COc1ccccc1[N+](=O)[O-] the results were Beta apoptosis 11.3, CSC inhib -4.9, Mdm2-MdmX inh 78.2*, PP1 counter -2.2, Calb FLC 10.8, PP5 inh 0.8 and Mdm2 MdmX conf 24.6.
